KKLEB cytotox – counter-screen for CF NF-kB inhibitors: cytotoxicity | KKLEB CF airway cells viability, ATPlite luminescence, overnight; stronger effect = lower value; cells stimulated with P. aeruginosa culture filtrate | activity change (cytotoxicity), % at 5 µM | 360,000 compounds, 0.36% hits | AID 602141;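 active means corrected activity change at or below -50% at 5 µM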
TROY NFkB inh – TROY signaling inhibition; Q293 LMP1-TROYcd NF-kB luciferase reporter, 4 h; inhibition, % at 10 µM; 360,000 compounds, 0.98% hits;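 active means compounds whose plate-normalised and pattern-corrected inhibition of the luciferase reporter signal at the single screening dose is 50% or more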
HIF-2a inh – blocks HIF-2a reporter activity; 786-0 RCC cells HIF-2a reporter, luciferase luminescence, overnight; 360,000 compounds, 0.72% hits; inhibition, % at 18.8 µM;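 active means inhibition of the luminescence signal of 40% or more relative to plate controls, in a single-dose primary screen at 18.75 µM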
CF NFkB inh – blocks PAF-induced NF-kB reporter in cystic fibrosis cells; KKLEB NF-kB-GFP reporter, GFP fluorescence overnight; inhibition, % at 5 µM; 360,000 compounds, 0.86% hits; AID 588850;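 active means at least 50% inhibition at 5 µM, scaled per plate between neutral and stimulator controls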;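 further: PAF is a Pseudomonas aeruginosa culture filtrate used as stimulus; plate controls were PAF-stimulated DMSO wells for no effect and unstimulated DMSO wells for full effect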
Peg3 prom inh – Peg3 promoter activity inhibition. HeLa PEG-Prom luciferase reporter, luminescence, overnight. inhibition, % at 20 µM. 360,000 compounds, 1.7% hits;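 active means inhibition of at least 50% at 20 µM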
TWEAK Fn14 block – inhibitors of TWEAK-Fn14 interaction signaling; TWEAK-stimulated Fn14 reporter cells, luciferase luminescence, 8 h; inhibition, % at 10 µM; 360,000 compounds, 2% hits; in the data active means inhibition above about 50%
Mdm2 MdmX conf – confirmation of inhibitors of human Mdm2/MdmX interaction, set 2. shares compounds with HIF-2a inh. SaOS-2 split-luciferase Mdm2/MdmX complementation, luminescence. inhibition, % at 8 µM. 740 compounds, 99% hits;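 active means mean inhibition of the luminescence signal across two replicates at or above 26 percent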
Target sequence (O15151 whole entry, looked up): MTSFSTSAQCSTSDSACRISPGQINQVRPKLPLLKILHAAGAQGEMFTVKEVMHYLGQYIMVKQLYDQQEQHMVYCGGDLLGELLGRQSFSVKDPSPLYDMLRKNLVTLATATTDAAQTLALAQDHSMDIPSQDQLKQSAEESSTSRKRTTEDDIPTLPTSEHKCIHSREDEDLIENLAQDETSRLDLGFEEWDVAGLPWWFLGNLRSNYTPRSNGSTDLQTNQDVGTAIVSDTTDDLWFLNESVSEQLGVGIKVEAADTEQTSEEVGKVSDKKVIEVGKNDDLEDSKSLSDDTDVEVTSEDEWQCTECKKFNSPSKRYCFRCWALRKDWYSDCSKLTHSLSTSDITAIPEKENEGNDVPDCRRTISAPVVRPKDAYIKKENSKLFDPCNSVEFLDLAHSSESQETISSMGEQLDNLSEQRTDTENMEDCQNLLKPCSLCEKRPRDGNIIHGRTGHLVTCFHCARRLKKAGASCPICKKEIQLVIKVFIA
Target sequence (Q00987 whole entry, looked up): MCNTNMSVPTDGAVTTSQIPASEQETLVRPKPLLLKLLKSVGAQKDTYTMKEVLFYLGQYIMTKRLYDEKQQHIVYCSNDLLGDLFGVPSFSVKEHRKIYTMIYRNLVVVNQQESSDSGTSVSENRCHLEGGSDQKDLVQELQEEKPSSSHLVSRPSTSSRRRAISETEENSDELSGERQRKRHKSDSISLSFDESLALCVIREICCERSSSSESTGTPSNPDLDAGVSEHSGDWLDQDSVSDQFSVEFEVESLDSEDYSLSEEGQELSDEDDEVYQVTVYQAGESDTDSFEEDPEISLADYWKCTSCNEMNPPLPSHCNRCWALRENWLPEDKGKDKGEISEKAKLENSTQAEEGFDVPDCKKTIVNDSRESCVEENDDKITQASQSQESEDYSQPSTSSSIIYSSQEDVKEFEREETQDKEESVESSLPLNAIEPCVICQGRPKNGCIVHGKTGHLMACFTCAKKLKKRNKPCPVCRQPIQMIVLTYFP
HIF-2a inh conf – HIF-2a inhibition, single concentration confirmation. inhibition, % at 18.8 µM. shares compounds with HIF-2a inh. 1,800 compounds, 56% hits. 786-0 RCC cells, HIF-2a luciferase reporter luminescence, overnight;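 active means mean inhibition across four replicates of at least 40 percent at the single tested concentration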
HIF-1a counter – counter-screen for HIF-2a inhibitors: HIF-1a inhibition in MiaPaCa-2 cells. inhibition, % at 18.8 µM. 1,800 compounds, 72% hits. MiaPaCa-2 HIF-1a luciferase reporter, desferoxamine, overnight. shares compounds with HIF-2a inh;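 active means mean inhibition of the reporter signal across four replicates at the single tested dose of 50% or more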
The depositor's hits bear a star; / = no result given. Sampled rows, rich in hits. Any-hit rate of the full collection: about 4%.

SMILES	KKLEB cytotox	TROY NFkB inh	HIF-2a inh	CF NFkB inh	Peg3 prom inh	TWEAK Fn14 block	HIF-2a inh conf	HIF-1a counter	others
COc1cc(CN(C(=S)NCC(=O)N2CCCC2)C2CCCC2)cc(OC)c1OC	5	16	16	-3	6	-20	/	/
CCCCN(C(=O)CSc1nn(-c2ccc(F)cc2)c(=S)s1)c1c(N)n(CCCC)c(=O)[nH]c1=O	-19	-6	12	34	16	-8	/	/
CCOC(=O)CSCc1nc(-c2ccc(Cl)cc2)oc1C	1	-30	50*	2	2	-1	54*	44
O=C(NC(NCc1ccccc1)C(Cl)(Cl)Cl)c1cccnc1 (configuration not stated)	-11	-2	11	3	2	1	/	/
Cc1cccc(C(=O)NCCNC(=O)c2cccnc2)c1	0	13	11	11	-5	1	/	/
Cc1ccc(N(CCC#N)C(=O)CCl)cc1C	-26	3	33	24	46	56*	/	/	Mdm2 MdmX conf=103*
COc1cc(OC)cc(-c2cn[nH]c2N)c1	-1	1	13	-9	-10	-9	/	/
CCOC(=O)/C(=C/c1ccc(OC(F)F)cc1)C1=Nn2c(nnc2-c2ccc(Cl)cc2)SC1	-104*	91*	88*	92*	106*	107*	43*	105*
O=C(CN1C(=O)CSc2ccc(S(=O)(=O)N3CCCCCC3)cc21)NCCc1ccccc1	-9	-5	-6	-11	3	6	/	/
O=C(COC(=O)c1ccc[nH]c1=O)Nc1ccc(S(=O)(=O)N2CCCC2)cc1	-17	56*	59*	6	18	10	0	18
Cc1ccc(S(=O)(=O)N2CCCCC2)cc1C(=O)OC(C)C(=O)NCC1CCCCC1 (configuration not stated)	-4	2	26	9	25	-3	/	/
O=C(CN(Cc1ccccc1)C(=O)CCl)c1cccc(Br)c1	-67*	5	31	61*	11	66*	/	/	Mdm2 MdmX conf=103*
COc1ccc(NC(=O)CSc2ccccc2)c([N+](=O)[O-])c1	8	-56	-257	7	-220	-36	/	/
CCOc1cc(/C=N/Nc2cccc(C(=O)O)c2)ccc1OC(=O)c1ccccc1	10	-49	87*	-13	65*	8	90*	-33
S=C(c1ccc(-c2ccccc2)cc1)N1CCOCC1	-11	8	86*	2	23	50	89*	54*
Cc1ccc2nc(NC(=O)CCCC(=O)O)sc2c1	-10	66*	83*	7	46	86*	95*	90*
O=C(Nc1ccc(Cc2ccncc2)cc1)c1cccc([N+](=O)[O-])c1	-4	-4	-94	-11	-78	-4	/	/
C[C@H]1CN([C@@H](C)CO)C(=O)c2cccc(NC(=O)Nc3ccc(C(F)(F)F)cc3)c2O[C@@H]1CN(C)C(=O)Nc1ccc(F)cc1	-7	7	-14	6	34	-40	/	/
O=C(NCC1CCCO1)c1c(O)c2cccc3c2n(c1=O)CC3 (configuration not stated)	-4	-3	-50	-3	5	6	/	/	Mdm2 MdmX conf=71*
COC(=O)N=Nc1c(O)[nH]c2ccc(Br)cc12	20	2	-19	-53	-2	-24	/	/
CSc1nnc(-c2cnccn2)n1C	-18	1	-19	6	4	-31	/	/
C=C1C(=O)C=C[C@]2(C)C[C@@H]3OC(=O)[C@](C)(O)[C@H]3C[C@@H]12	24	-4	40*	5	91*	55*	11	98*
COc1cccc(C(=O)C(C#N)=C(SC)SC)c1	-58*	-7	80*	66*	102*	-81	91*	29
COc1ccc(C=CC(=O)c2ccc(OC)c(OC)c2O)cc1OC	-1	-19	-1	-54	-1	35	/	/
Cc1ccc(N(NC(=O)C(O)(c2ccccc2)c2ccccc2)C(=O)CCl)cc1	-66*	-12	50*	58*	103*	46	32	99*	Mdm2 MdmX conf=102*
SMILES	KKLEB cytotox	TROY NFkB inh	HIF-2a inh	CF NFkB inh	Peg3 prom inh	TWEAK Fn14 block	HIF-2a inh conf	HIF-1a counter	others
Cc1[nH]c(=O)[nH]c(=O)c1S(=O)(=O)N1CCCC(C(=O)NCCC2=CCCCC2)C1 (configuration not stated)	4	-8	18	8	6	-10	/	/
CCN1CCN(c2cc(-c3ccccc3)nc3cc(-c4cccc(F)c4)nn23)CC1	-6	6	-68	18	11	29	/	/
Cc1nc(NCc2ccco2)c2c(C)c(C)sc2n1	-16	29	-27	4	88*	-27	/	/	Mdm2 MdmX conf=101*
COCCNC(=O)C(=O)c1c(-c2ccccc2)[nH]c2ccccc12	5	-12	-8	-8	-52	11	/	/
Cc1ccc(Nc2c(-c3ccccn3)nc3cc(C)ccn23)cc1	-33	1	-14	43	39	-2	/	/	Mdm2 MdmX conf=88*
CCc1nc(Nc2ccncc2)c2oc3ccccc3c2n1	-4	-15	47*	-60	34	-65	26	82*
COc1ccc(C2C3(C#N)C(N)=NC(OC)(OC)C23C#N)cc1 (configuration not stated)	-8	-1	5	17	17	12	/	/
Cc1nc2c(-c3ccccc3)c(C)nn2c(N)c1-c1ccccc1	-24	10	-256	4	-295	-18	/	/
CC(=O)n1cc(N(C(=O)CCl)c2ccccc2)c2ccccc21	-95*	-9	84*	90*	45	66*	95*	106*	Mdm2 MdmX conf=103*
Cc1nc(Nc2nc(CSc3ccc(Cl)cc3)cc(=O)[nH]2)nc2ccccc12	2	-7	6	-1	13	-5	/	/
O=C(COC(=O)c1ccc(S(=O)(=O)N2CCCC2)cc1)Nc1cccnc1Cl	-5	20	9	18	14	-20	/	/
Cc1ccc(OCC(=O)c2cc(C)n(Cc3cccs3)c2C)c([N+](=O)[O-])n1	0	-11	58*	5	43	3	72*	95*
CC(C)CC(NC(=O)OCc1ccccc1)C(=O)NC(Cc1ccccc1)C(=O)CCl (configuration not stated)	-18	-8	48*	34	93*	34	73*	87*
CC1CC2(C)Oc3ccccc3CC2C(C)C1CNCCCN(C)C (configuration not stated)	-20	8	84*	23	107*	-34	6	105*	Mdm2 MdmX conf=101*
Cc1nn(C)cc1CNC(=O)/C=C/c1cnn(C)c1	4	-1	3	-13	-5	4	/	/
O=C(CCl)N1c2ccccc2OCC1c1ccccc1 (configuration not stated)	-3	-8	2	-8	47	-21	/	/
Cc1cccc(OCc2nnc(SCC(=O)c3c(N)n(C4CC4)c(=O)[nH]c3=O)o2)c1	10	-4	3	-32	16	2	/	/
